37 compounds from the supplement of paper PMC12067926 can be followed below.

The first assay relates to Serratia 1 (Serratia sp. 2015-2462-01). Kind of assay: relative growth (AUC of 72 h growth curve relative to DMSO control, dAUC) (ratio); higher = more growth (less inhibition), active = hit call of the paper. The conditions noted are these: 20 µM. In a few lines: (§1)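 Isolates from Icelandic stream sediments and Silwood Park soil, along with whole sediment communities, were grown in Luria–Bertani medium to carrying capacity and diluted 1:100 into 96-well plates with each chemical at 20 µM (1% DMSO). A600 was measured hourly for 72 h, and values were averaged over three biological replicates. Relative growth (dAUC) is the spline-integrated growth-curve area over the mean of the DMSO controls.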
Turning to `CNC(=O)CSP(=S)(OC)OC`, the relative growth is 0.96 (inactive).
The same measure, in the same setting: to `N#CCNC(=O)c1cnccc1C(F)(F)F` belongs 0.947 (inactive).
On the same count and under the same terms, the value for `COP(=O)(OC)OC=C(Cl)Cl` was 0.96 (inactive).
On to `CCc1cc(C)cc(CC)c1-c1c(OC(=O)C(C)(C)C)n2n(c1=O)CCOCC2`, for which the relative growth was 0.972 (inactive).
Same read-out and setting: the value for `CCOc1ccc(C(C)(C)COCc2cccc(Oc3ccccc3)c2)cc1` was 0.956 (inactive); that for `COc1ncc(F)c2nc(S(=O)(=O)Nc3c(F)cccc3F)nn12` was 1.03 (inactive).
Regarding `O=[N+]([O-])c1cc(C(F)(F)F)c(Cl)c([N+](=O)[O-])c1Nc1ncc(C(F)(F)F)cc1Cl`, the relative growth was 0.004 (active).
On to `COP(=S)(OC)Oc1ccc(SC)c(C)c1`, for which the relative growth was 0.998 (inactive).
In the case of `CCCCCCCCCCCCNC(=N)N`, the relative growth was 0.00141 (active).
Turning to `CC(C)NC(=O)N1CC(=O)N(c2cc(Cl)cc(Cl)c2)C1=O`, the relative growth is 0.982 (inactive).
For the compound `CCCCOC(=O)[C@H](C)Oc1ccc(Oc2ccc(C#N)cc2F)cc1`, the relative growth was 1 (inactive).
Turning to `CCc1cccc(C)c1N(C(=O)CCl)[C@@H](C)COC`, the relative growth is 0.985 (inactive).
In the case of `CC(C1CC1)C(O)(Cn1cncn1)c1ccc(Cl)cc1` (centres undefined), the relative growth is 1 (inactive).
The same measure, in the same setting: to `CC(COc1ccc(Oc2ccccc2)cc1)Oc1ccccn1` (centres undefined) belongs 0.987 (inactive); to `CCNc1nc(Cl)nc(NC(C)C)n1`, 0.928 (inactive).
Same read-out and setting: the value for `N#C/N=C1\SCCN1Cc1ccc(Cl)nc1` was 0.986 (inactive); that for `CCCC1COC(Cn2cncn2)(c2ccc(Cl)cc2Cl)O1` (centres undefined) was 0.944 (inactive); that for `COc1cc(C)c(C(=O)c2c(OC)ccc(Br)c2C)c(OC)c1OC` was 1.02 (inactive).
Still for that read-out and setting: the value for `C/C(=N\C#N)N(C)Cc1ccc(Cl)nc1` was 0.976 (inactive); that for `CCCCN(CCCC)SN(C)C(=O)Oc1cccc2c1OC(C)(C)C2` was 0.977 (inactive).
Regarding `N#Cc1c(Cl)c(Cl)c(Cl)c(C#N)c1Cl`, the relative growth was 0.92 (inactive).
In the case of `Cc1nc(N(C)C)nc(OC(=O)N(C)C)c1C`, the relative growth is 0.992 (inactive).
With `CC(C)CC(C)c1sccc1NC(=O)c1cn(C)nc1C(F)(F)F` (centres undefined), the relative growth is 0.974 (inactive).
As to `Fc1ccc(Oc2ccnc3cc(Cl)cc(Cl)c23)cc1`, the relative growth was 1.01 (inactive).
Same read-out and setting: to `CC1(C)C(C=C(Cl)Cl)C1C(=O)OCc1cccc(Oc2ccccc2)c1` (centres undefined) belongs 0.964 (inactive); to `Oc1ccccc1-c1ccccc1`, 0.959 (inactive); to `CCC(C)c1ccccc1OC(=O)NC` (centres undefined), 0.971 (inactive).
Turning to `CN/C(=N\[N+](=O)[O-])NCc1cnc(Cl)s1`, the relative growth is 0.931 (inactive).
The same measure, in the same setting: to `O=C(O)c1nc(Cl)ccc1Cl` belongs 0.977 (inactive); to `CC1(C)[C@H](/C=C(\Cl)C(F)(F)F)[C@@H]1C(=O)OC(C#N)c1cccc(Oc2ccccc2)c1` (some centres undefined), 1.01 (inactive); to `O=C(NC(=O)c1c(F)cccc1F)Nc1ccc(OC(F)(F)C(F)OC(F)(F)F)c(Cl)c1` (centres undefined), 0.995 (inactive).
Same read-out and setting: to `O=C1C=C(N(Cc2ccc(Cl)nc2)CC(F)F)CO1` belongs 0.962 (inactive); to `O=C(O)COc1ccc(Cl)cc1Cl`, 0.96 (inactive); to `COc1ccc(C(=CC(=O)N2CCOCC2)c2ccc(Cl)cc2)cc1OC` (mixture of isomers), 0.978 (inactive).
Turning to `CCN(CC)c1nc(C)cc(OP(=S)(OC)OC)n1`, the relative growth was 0.994 (inactive).
On the same count and under the same terms, the value for `Oc1ccc(Cl)cc1Cc1cc(Cl)ccc1O` was 0.46 (active); that for `N#CC(CCc1ccc(Cl)cc1)(Cn1cncn1)c1ccccc1` (centres undefined) was 0.921 (inactive).

A further assay has as its system Sphingomonas 2 (Sphingomonas sp.). Described as above. The note with it: 20 µM. The gist of the method:
as §1
Regarding `CNC(=O)CSP(=S)(OC)OC`, the relative growth is 1.07 (inactive).
As for `N#CCNC(=O)c1cnccc1C(F)(F)F`, the relative growth is 1.08 (inactive).
With `COP(=O)(OC)OC=C(Cl)Cl`, the relative growth was 0.823 (inactive).
As for `CCc1cc(C)cc(CC)c1-c1c(OC(=O)C(C)(C)C)n2n(c1=O)CCOCC2`, the relative growth is 1.06 (inactive).
Regarding `CCOc1ccc(C(C)(C)COCc2cccc(Oc3ccccc3)c2)cc1`, the relative growth is 0.967 (inactive).
With `COc1ncc(F)c2nc(S(=O)(=O)Nc3c(F)cccc3F)nn12`, the relative growth was 1.04 (inactive).
For `O=[N+]([O-])c1cc(C(F)(F)F)c(Cl)c([N+](=O)[O-])c1Nc1ncc(C(F)(F)F)cc1Cl`, the relative growth is 0.0215 (active).
`COP(=S)(OC)Oc1ccc(SC)c(C)c1`: the relative growth is 0.974 (inactive).
Consider `CCCCCCCCCCCCNC(=N)N`, for which the relative growth was 0.00501 (active).
With `CC(C)NC(=O)N1CC(=O)N(c2cc(Cl)cc(Cl)c2)C1=O`, the relative growth was 0.971 (inactive).
Same read-out and setting: to `CCCCOC(=O)[C@H](C)Oc1ccc(Oc2ccc(C#N)cc2F)cc1` belongs 1.1 (inactive); to `CCc1cccc(C)c1N(C(=O)CCl)[C@@H](C)COC`, 0.791 (inactive); to `CC(C1CC1)C(O)(Cn1cncn1)c1ccc(Cl)cc1` (centres undefined), 1.13 (inactive).
For the compound `CC(COc1ccc(Oc2ccccc2)cc1)Oc1ccccn1` (centres undefined), the relative growth was 1.14 (inactive).
On the same count and under the same terms, the value for `CCNc1nc(Cl)nc(NC(C)C)n1` was 1.02 (inactive); that for `N#C/N=C1\SCCN1Cc1ccc(Cl)nc1` was 0.998 (inactive).
With `CCCC1COC(Cn2cncn2)(c2ccc(Cl)cc2Cl)O1` (centres undefined), the relative growth is 1.11 (inactive).
Same read-out and setting: the value for `COc1cc(C)c(C(=O)c2c(OC)ccc(Br)c2C)c(OC)c1OC` was 1.04 (inactive); that for `C/C(=N\C#N)N(C)Cc1ccc(Cl)nc1` was 1.03 (inactive).
Take `CCCCN(CCCC)SN(C)C(=O)Oc1cccc2c1OC(C)(C)C2`: the relative growth is 0.798 (inactive).
Turning to `N#Cc1c(Cl)c(Cl)c(Cl)c(C#N)c1Cl`, the relative growth was 0.0279 (active).
On to `Cc1nc(N(C)C)nc(OC(=O)N(C)C)c1C`, for which the relative growth is 0.968 (inactive).
For the compound `CC(C)CC(C)c1sccc1NC(=O)c1cn(C)nc1C(F)(F)F` (centres undefined), the relative growth is 0.888 (inactive).
For the compound `Fc1ccc(Oc2ccnc3cc(Cl)cc(Cl)c23)cc1`, the relative growth was 0.975 (inactive).
Turning to `CC1(C)C(C=C(Cl)Cl)C1C(=O)OCc1cccc(Oc2ccccc2)c1` (centres undefined), the relative growth is 1.02 (inactive).
As for `Oc1ccccc1-c1ccccc1`, the relative growth is 0.969 (inactive).
In the case of `CCC(C)c1ccccc1OC(=O)NC` (centres undefined), the relative growth was 1 (inactive).
With `CN/C(=N\[N+](=O)[O-])NCc1cnc(Cl)s1`, the relative growth was 0.945 (inactive).
The same measure, in the same setting: the value for `O=C(O)c1nc(Cl)ccc1Cl` was 0.931 (inactive); that for `CC1(C)[C@H](/C=C(\Cl)C(F)(F)F)[C@@H]1C(=O)OC(C#N)c1cccc(Oc2ccccc2)c1` (some centres undefined) was 0.868 (inactive); that for `O=C(NC(=O)c1c(F)cccc1F)Nc1ccc(OC(F)(F)C(F)OC(F)(F)F)c(Cl)c1` (centres undefined) was 1.11 (inactive).
Still for that read-out and setting: the value for `O=C1C=C(N(Cc2ccc(Cl)nc2)CC(F)F)CO1` was 0.914 (inactive); that for `O=C(O)COc1ccc(Cl)cc1Cl` was 1.04 (inactive).
Still for that read-out and setting: the value for `COc1ccc(C(=CC(=O)N2CCOCC2)c2ccc(Cl)cc2)cc1OC` (mixture of isomers) was 1.12 (inactive); that for `CCN(CC)c1nc(C)cc(OP(=S)(OC)OC)n1` was 0.839 (inactive).
For the compound `Oc1ccc(Cl)cc1Cc1cc(Cl)ccc1O`, the relative growth was 0.0145 (active).
As for `N#CC(CCc1ccc(Cl)cc1)(Cn1cncn1)c1ccccc1` (centres undefined), the relative growth is 1.08 (inactive).
